Assay results: PubChem BioAssay AID720648 (The Scripps Research Institute Molecular Screening Center, 2013)
Hit rate of the full screen: of about 370,000 compounds, about 3,100 (0.84%) were called active. The sample as a whole holds a higher share of actives than the screen did. A number with no mark means an inactive call.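 Rule for the calls: active = inhibition above the mean of compounds lying between control limits plus 3 SD, set per campaign (cut at about 8.5% in these data); inactive = the rest.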

Molecular target: Disintegrin and metalloproteinase domain-containing protein 17 (Homo sapiens) (UniProt P78536)
Sequence (P78536 215-824 limits assumed): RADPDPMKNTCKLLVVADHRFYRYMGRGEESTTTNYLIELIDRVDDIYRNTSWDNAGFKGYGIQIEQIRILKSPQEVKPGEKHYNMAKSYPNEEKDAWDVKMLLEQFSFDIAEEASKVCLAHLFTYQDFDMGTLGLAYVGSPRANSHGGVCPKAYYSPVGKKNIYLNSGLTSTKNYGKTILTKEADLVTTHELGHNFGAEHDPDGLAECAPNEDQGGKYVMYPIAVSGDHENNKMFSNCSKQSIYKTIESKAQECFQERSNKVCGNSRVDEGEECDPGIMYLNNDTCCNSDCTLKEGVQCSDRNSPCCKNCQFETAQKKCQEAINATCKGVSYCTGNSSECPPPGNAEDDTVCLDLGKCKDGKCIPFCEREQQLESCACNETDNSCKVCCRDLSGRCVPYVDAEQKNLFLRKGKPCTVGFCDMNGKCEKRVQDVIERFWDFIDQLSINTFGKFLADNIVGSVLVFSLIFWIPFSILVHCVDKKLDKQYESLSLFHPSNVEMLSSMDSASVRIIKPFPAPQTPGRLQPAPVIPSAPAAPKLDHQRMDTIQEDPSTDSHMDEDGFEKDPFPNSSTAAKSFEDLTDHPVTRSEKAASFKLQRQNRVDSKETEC
Test: ADAM17 inhibitors, primary screen, biochemical, QFRET (AID 720648);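 note: 0% = DMSO-only wells as the low control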
Conditions: recombinant ADAM17, EDANS/DABCYL FRET peptide cleavage; at 6.95 µM; stronger effect = higher value

Row | Structure (SMILES) | inhibition
1 | O=C(CSc1nc2ccccc2o1)N/N=C/c1ccccc1C(=O)O | -4.58%
2 | O=C(Cc1ccc(Cl)c(Cl)c1)Nc1ccc(SC(F)F)cc1 | 8.77% (active)
3 | C=CC(COCc1ccccc1)N(Cc1ccccc1)S(=O)(=O)c1ccccc1Br (configuration not stated) | -0.15%
4 | CN(C)S(=O)(=O)c1cccc(NC(=O)COC(=O)c2cc(=O)[nH]c(=O)[nH]2)c1 | 0.24%
5 | O=C(c1ccncc1)N1CC[C@H]2[C@H](CCCN2Cc2ccc(F)cc2)C1 | 1.14%
6 | Cc1cc(Nc2ccccc2)n(C(=O)c2ccc(N)cc2)n1 | 8.62% (active)
7 | O=S(=O)(Nc1ccc(Oc2ncccn2)c(Cl)c1)c1ccc(F)cc1 | -3.11%
8 | COc1ccc(CC(N)c2csc(NC(=O)NC(c3ccccc3)c3ccccc3)n2)cc1 (configuration not stated) | 8.79% (active)
9 | COc1cccc(NC(=O)C/C(C)=N/NC(=O)C2CCCCC2)c1 | -3.38%
10 | Cc1ccc(-n2c(SCC(=O)Nc3ccc(S(=O)(=O)Nc4nccs4)cc3)nnc2-c2ccccn2)cc1 | 2.5%
11 | O=C(COc1cc(Cl)c(Cl)cc1Cl)NC(=O)NC1CCCC1 | -3.67%
12 | O=C(CSc1nc2ccccc2s1)NN=Cc1ccc(O)cc1O | 3.8%
13 | CC[C@@]12C(=O)N(c3ccccc3)C(=O)N1[C@H](c1ccc(Br)cc1)[C@@H]1C(=O)N(C(C)(C)C)C(=O)[C@@H]12 | 8.73% (active)
14 | COc1ccc(CNS(=O)(=O)c2cc(-c3cc(C)no3)ccc2C(C)C)cc1 | 3.19%
15 | Cc1ccc(NC(=O)Nc2cc(C)nn2-c2ccccc2)cc1 | -1.4%
16 | Cc1ccc(-c2nc(CS(=O)(=O)CC(=O)NCc3ccc4c(c3)OCO4)c(C)o2)cc1 | -1.45%
17 | O=C(NC1CCC1)c1ccc(C#CC2CC2)cn1 | -2.55%
18 | CNC(=S)N/N=C/c1ccc(OCc2ccccc2)c(Br)c1 | -1.43%
19 | CC(C)N1CCCCC(NC(=O)c2ccc3ccccc3c2)C1=O (configuration not stated) | -4.85%
20 | CCOC(=O)C1(Cc2ccccc2)CCN(Cc2cn(C(C)=O)c3ccccc23)CC1 | -0.16%
21 | Cc1cc(NS(=O)(=O)c2ccc(NC(=O)CSc3nnc(-c4ccc(C(C)(C)C)cc4)n3Cc3ccco3)cc2)nc(C)n1 | 0.8%

Row | Structure (SMILES) | inhibition
22 | O=C(CSCc1ccc([N+](=O)[O-])cc1)Nc1cccc(C(=O)Nc2ccccc2C(=O)O)c1 | 0.74%
23 | C=CCOc1ccc(/C=N/n2cncn2)cc1OC | -11.9%
24 | CCOC(=O)[C@@]12CCC3=C1N(CCC3)C(=O)[C@H](CC(=O)N1CCN(C(=O)c3ccco3)CC1)C2 | -6.34%
25 | CCOC(=O)c1csc(NC(=O)Nc2cccc(OC)c2)n1 | -0.26%
26 | O=S1(=O)c2c(NCc3ccco3)cccc2Oc2ccccc2CN1Cc1cn(Cc2cccc(C(F)(F)F)c2)nn1 | -1.67%
27 | O=C1CC[C@@H](COc2ccc3[nH]cc(-c4ccccc4)c3c2-c2ccccc2)N1 | -1.86%
28 | C=C1C(C(C)C)N(C)C2=NC(c3ccccc3)CC(=O)N12 (configuration not stated) | -5.62%
29 | CS(=O)(=O)Nc1cccc(C2=NN(C(=O)c3cccc(F)c3)C(c3cccs3)C2)c1 (configuration not stated) | 1.09%
30 | O=C(OCC(=O)N1CCN(C(=O)c2ccco2)CC1)c1cccc(O)c1 | -3.62%
31 | CC1=CC(C)(C)NC(=S)N1c1ccccc1 | -5.69%
32 | COc1ccnc(NC(=S)N2CCN(c3ncc(C(F)(F)F)cc3Cl)CC2)c1 | -3.73%
33 | CCOC(=O)C1CCN(C(=O)C(C)(C)NC(=O)Nc2ccc(F)c(F)c2)CC1 | 0.09%
34 | CN(C)Cc1cn(-c2ccc(-c3noc4c3C(=O)N(CC(=O)N3CCOCC3)CC4)cc2)nn1 | -1.12%
35 | CC(c1ccc(N)cc1)c1cn(C)c2ccccc12 (configuration not stated) | 1.58%
36 | COc1ccc(C(=O)Nc2ccc(C3(C#N)CCCC3)cc2)cc1OC | 8.73% (active)
37 | CC(C)(C)OC(=O)N1CCC(NC(=O)c2[nH]cnc2C(=O)N[C@@H](Cc2ccccc2)C(=O)OCc2ccccc2)CC1 | 14.3% (active)
38 | N#C/C(=C\c1cccnc1)C(=O)Nc1ccc(SC(F)F)cc1 | 2.16%
39 | COc1ccc(C(C(=O)NC2CCCCC2)N(C(=O)CCl)c2ccccc2Cl)cc1 (configuration not stated) | -0.76%
40 | CCC(=O)OCCCN1C(=O)CCC12CCC(c1ccccc1)CC2 (configuration not stated) | 0.25%
41 | Clc1ccc(C(Cn2ccnc2)OCc2ccsc2Cl)c(Cl)c1 (configuration not stated) | 8.72% (active)
42 | CN(C)[C@H]1CCN(c2cccc3c2S(=O)(=O)N2CC[C@H](C2)O3)C1 | -2.38%

Row | Structure (SMILES) | inhibition
43 | Cc1ccc(S(=O)(=O)c2c(COC(=O)c3cccc(Cl)c3)c(-c3ccccc3)nn2C)cc1 | -0.5%
44 | O=C(Nc1ccc(C(=O)NCc2ccccc2Cl)cc1)C1=CSCCO1 | 10.3% (active)
45 | O=C(Nc1ccccc1C(=O)NCCCn1ccnc1)c1ccc(Cl)cc1Cl | 2.53%
46 | CN(C)S(=O)(=O)c1cccc(NC(=O)COC(=O)C2(c3ccccc3F)CCCC2)c1 | 14.4% (active)
47 | O=C(COc1ccc(Cl)cc1)N1CCN(c2cccc(C(F)(F)F)c2)CC1 | 13.9% (active)
48 | O=C1CC[C@@]23CCCN2C(=O)CCC[C@H]3[C@H]1Cc1ccccc1 | -7.14%
49 | CCn1c(=O)n2n(c1=O)[C@@]1(C=C3CCCC[C@H]32)N=C(NC(=O)c2ccccc2)N(Cc2ccccc2)[C@H]1Cc1ccccc1 | 5.91%
50 | C[C@H]1[C@H](NC(=O)c2cccc(N(C)C)c2)CC[C@@]23CCCN2C(=O)CCC[C@@H]13 | -31.1%
51 | COC(=O)C[C@@H]1CC[C@@H]2[C@@H](COc3ccc(NC(=O)Nc4ccc(F)c(F)c4)cc3C(=O)N2C)O1 | 1.31%
52 | COc1ccc(Cl)cc1C=CC=NNC(=O)c1ccncc1 | -4.19%
53 | CC(CCN1CCC(C(O)(c2ccccc2)c2ccccc2)CC1)Oc1ccc([N+](=O)[O-])cc1Cl (configuration not stated) | 6.8%
54 | COC(=O)N(C)C[C@@H]1OCc2cnnn2CCCC(=O)N([C@@H](C)CO)C[C@@H]1C | 8.71% (active)
55 | COc1cc(/C=N/n2c(C)n[nH]c2=S)ccc1OCc1ccccc1 | 10.8% (active)
56 | CCN=C1SC(CC(=O)Nc2ccc(C)cc2)C(=O)N1CC (configuration not stated) | -7.43%
57 | CN[C@H]1C[C@H]2c3cc(N4CCOCC4)ccc3CCN2C[C@H]1[C@H](C)O | -6.65%
58 | CC12C(=O)N(c3ccccc3)C(=O)C1C(c1ccccc1)N1CCCN12 (configuration not stated) | 0.41%
59 | C=CCn1c(SCC(=O)Nc2ccc(NC(C)=O)cc2)nc2sc(C)c(C)c2c1=O | -2.65%
60 | CN(CCO)c1cccc2c1S(=O)(=O)N(Cc1cn(Cc3ccc(C(F)(F)F)cc3)nn1)Cc1ccccc1O2 | -1.94%
61 | C=CCN1C(C(=O)OC)CN(Cc2cn(Cc3ccccc3)nn2)CCS1(=O)=O (configuration not stated) | 1.41%
62 | Cc1ccccc1NC(=O)Cn1nnc(-c2ccccc2F)n1 | 1.5%
63 | CC(C)(C)CC(=O)Nc1nc(C(N)Cc2ccc(C(F)(F)F)cc2)cs1 (configuration not stated) | -1.9%

Row | Structure (SMILES) | inhibition
64 | O=C(COC(=O)C1(c2ccc(F)cc2)CCCC1)N1CCNC1=O | -6.77%
65 | CCOC(=O)[C@]12CCCC3=C1N(CCC3)C(=O)[C@@H](CC(=O)NCC13CC4CC(CC(C4)C1)C3)C2 | 0.7%
66 | CCCOc1ccc(Oc2c(Cl)cnn(Cc3cccc4ccccc34)c2=O)cc1 | -6.8%
67 | CC(C)(C)OC(=O)CNC(=O)c1[nH]cnc1C(=O)N[C@@H](Cc1ccccc1)C(=O)OCc1ccccc1 | 11.2% (active)
68 | CC(C)CNc1cccc2c1S(=O)(=O)N(Cc1cn(Cc3ccccc3C(F)(F)F)nn1)Cc1ccccc1O2 | -9.08%
69 | FC(F)(F)c1cccc(NC(=S)OC2CCC23CCC(c2ccccc2)CC3)c1 (configuration not stated) | 4.59%
70 | CC(C)Oc1cc(F)ccc1-c1cc(C(=O)Nc2cccc(Cl)c2)[nH]n1 | 12.5% (active)
71 | O=c1c2ccccc2ccc2ccc(P(=O)(O)O)cc12 | -16.1%
72 | Cc1cccc(OCCCC(=O)Nc2ccc(S(=O)(=O)N3CCCC3)cc2)c1 | 3.89%
73 | COc1cccc(/C=C2\CC3(OC(C)=O)CCCN2C3)c1 (configuration not stated) | 3.86%
74 | COc1ccccc1C(=O)NCC(=O)OCC(=O)NNC(=O)c1ccc(Br)cc1 | 13% (active)
75 | COC(=O)c1c(C)oc(C)c1S(=O)(=O)NCc1ccc(Cl)cc1 | -1.53%
76 | O=C(c1c[nH]c2ccccc12)N1CCC(Oc2cccnc2)CC1 | 1.77%
77 | COc1ccc(C(=O)OCC(=O)NC(=O)CCSc2ccccc2)cc1 | 0.55%
78 | O=C(CCl)NC1CCCCN(Cc2cccc(C(F)(F)F)c2)C1=O (configuration not stated) | -6.37%
79 | Cc1ccccc1CS(=O)(=O)Cc1ccc(C(=O)Nc2ccc(Cl)cc2)o1 | -7.43%
80 | CC(C)(C)OC(=O)NCc1cc(F)ccc1/C=C/S(=O)(=O)NCCc1ccccc1 | 4.18%
81 | CCOC(=O)c1ccc(CS(=O)c2ccc(Cl)cc2)o1 (configuration not stated) | -2.74%
82 | COC(=O)[C@]12C[C@H](CC(=O)NCc3ccccc3)C(=O)N(CCc3ccc(OC)c(OC)c3)C1=C[C@H](C(C)(C)C)O[C@@H]2C | 7.1%
